PfHsp90 set2: inhibits growth of yeast expressing Plasmodium falciparum Hsp90 | S. cerevisiae expressing PfHsp90, BacTiter-Glo ATP, 48 h; yeast lacking PDR1 and PDR3 efflux regulators | 310,000 tested, 0.32% active | inhibition, % at 9.4 µM | AID 504621;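 active means every replicate shows inhibition above about 80%, whatever the replicate mean, limit read from the data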;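 further: 0% = DMSO neutral controls and 100% = 20 µM radicicol positive controls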
SKKanGAS inh: inhibitors of SKKanGAS S. pyogenes growth in kanamycin (SK-promoter or general growth effect); inhibition, % at 7.5 µM; 300,000 tested, 1.3% active; AID 1662; BacTiter-Glo, 6 h;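 active means mean replicate score, as percent of positive control median, at least 50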;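 further: strain carries kanamycin resistance gene driven by streptokinase promoter and grows in 40 µg/ml kanamycin; loss of luminescence reflects streptokinase promoter inhibition or plain growth inhibition; 0% = median of DMSO wells and 100% = positive control at its reference dose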
tim10-1 inh: tim10-1 yeast growth inhibition | S. cerevisiae tim10-1 ts strain growth, BacTiter-Glo, 24 h | inhibition, % at 20 µM | 330,000 tested, 2.2% active | AID 463190;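 active means inhibition of at least 40%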;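 further: mutant grown at 25 °C; 0% = DMSO wells with yeast and 100% = wells holding no yeast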
TIM10 inh: TIM10 yeast growth inhibition; S. cerevisiae TIM10 strain growth, BacTiter-Glo luminescence, 24 h; inhibition, % at 10 µM; 330,000 tested, 1.4% active; AID 463195;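 active means inhibition of 40% or more at the single tested concentration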;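 further: wild-type TIM10 isogenic control strain grown at permissive 25 °C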
tim23-1 inh: growth inhibitors of tim23-1 mutant yeast | S. cerevisiae tim23-1 growth, BacTiter-Glo luminescence, 24 h | inhibition, % at 20 µM | 330,000 tested, 1.3% active;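 active means growth inhibition of the mutant yeast at or above 50%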;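 further: temperature-sensitive mutant grown at 25 °C; plate controls were DMSO-treated mutant yeast for no effect and medium wells lacking yeast for full effect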
tim10 confirm: TIM10 yeast growth inhibition, confirmed. 4,600 tested, 63% active. shares compounds with TIM10 inh. inhibition, % at 10 µM. S. cerevisiae tim10 strain growth, BacTiter-Glo luminescence, 24 h;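 active means inhibition of yeast growth at or above a set limit in either of two replicates at 10 µM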;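 further: this counterscreen used the strain with wild-type TIM10; 0% = yeast with DMSO and 100% = medium wells lacking yeast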
tim23-1 conf: confirmation of tim23-1 mutant yeast growth inhibitors. shares compounds with tim23-1 inh. S. cerevisiae tim23-1 growth, BacTiter-Glo luminescence, 24 h. inhibition, % at 20 µM. 4,400 tested, 83% active. AID 463218;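 active means inhibition above about 39% in either of two replicate wells at 20 µM, limit read from the data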;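 further: temperature-sensitive tim23-1 mutant grown at 25 °C; 0% = DMSO wells with yeast and 100% = medium wells without yeast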
Active calls of the source: *; . = not tested or not shown; + = active, no number. The list is not random: actives were taken first. Their share in the collection is about 4.4%.

SMILES | PfHsp90 set2 | SKKanGAS inh | tim10-1 inh | TIM10 inh | tim23-1 inh | tim10 confirm | tim23-1 conf
COc1cc(OC)cc(OC(=O)c2cccc(S(=O)(=O)N3CCN(C)CC3)c2)c1 | . | 0 | 22 | 1 | 30 | . | .
Cc1ccc(CNS(=O)(=O)c2ccc3c(c2)OCCO3)cc1 | 25 | -5 | 38 | 41* | 56* | 42* | 46*
COC(=O)c1ccc(NC(=S)NC(=O)c2cc(-c3ccccc3)nc3ccccc23)cc1 | -1 | 8 | 25 | 16 | 17 | . | .
O=C(CN1CCN(c2ccccc2O)CC1)Nc1ccnn1C1CCCC1 | . | . | -9 | -8 | -1 | . | .
COC(=O)[C@@]12CCCCN1[C@H](c1ccc(-c3ccc4c(c3)OCO4)cc1)[C@H]1C(=O)N(C)C(=O)[C@H]12 | . | . | 1 | 13 | 20 | . | .
FC(F)(F)c1cccc(NC(=S)NNC(=S)Nc2ccc(Cl)cc2)c1 | . | 115* | -24 | 59* | 65* | 73* | 10
CC(=O)Nc1nc(-c2ccc3ccccc3c2)cs1 | -22 | -6 | 15 | 6 | 20 | . | .
CNC(=O)c1nc(C)n(-c2ccc(Cl)cc2Cl)n1 | 0 | -7 | 1 | 6 | 3 | . | .
O=[N+]([O-])c1ccc(O)c(/C=N/NC(=S)Nc2ccc(Cl)cc2Cl)c1 | 12 | 117* | -3 | 46* | 81* | 43* | 77*
O=C(Nc1cc(-c2nc3ncccc3o2)ccc1Cl)c1ccc([N+](=O)[O-])o1 | -16 | 15 | 27 | 43* | 86* | 28 | 86*
Cc1cc(S(=O)(=O)c2ccc([N+](=O)[O-])cn2)ccc1Br | 69 | 2 | 22 | 44* | 86* | 61* | 81*
N=c1oc2cc(O)ccc2cc1C(=O)Nc1ccc(Br)cc1 | -14 | 19 | 33 | 41* | 55* | 25 | 56*
CC[C@H](C)[C@H]1CNC(=O)C(=O)N1CC1CCN(CC2CCC(C)CC2)CC1 (stereo partly specified) | -8 | . | . | . | . | . | .
CN1CCc2c(sc(NC(=O)C3CCCN3S(=O)(=O)c3ccc(Cl)s3)c2C(N)=O)C1 (stereo unspecified) | . | -1 | -6 | -3 | 1 | . | .
O=C1NC(=Nc2ccccc2)S/C1=C/c1cccs1 | -21 | 5 | 26 | 49* | 62* | 32* | 72*
CC1(C)c2[nH]c3ccccc3c2C[C@H]2C(=O)N(Cc3ccccc3F)C(=O)N21 | 4 | 1 | 33 | 28 | 16 | . | .
CCOC(CNC(=O)C1CCN(S(=O)(=O)c2ccc3nc4c(c(C(=O)O)c3c2)CCCCC4)CC1)OCC | -7 | 5 | 9 | 12 | -10 | . | .
O=C(CSc1ccc(-c2ccccc2)nn1)Nc1ccc2c(c1)OCCO2 | -26 | 0 | 36 | 56* | 55* | 58* | 79*
COc1ccc(OC)c2[nH]c(C(=O)N/N=C/c3ccccc3O)cc12 | 16 | 114* | 14 | 45* | 54* | 26 | 50*
COc1cccc(CNC(=O)CN(c2ccc(C(C)C)cc2)S(=O)(=O)c2c(C)noc2C)c1 | 4 | 2 | 30 | 7 | 26 | . | .
Oc1ccc(/C=N/Nc2ncc(Br)cn2)c(O)c1 | -20 | -7 | 32 | 67* | 70* | -26 | 67*
CN=C1S/C(=C\c2ccc(N3CCCC3)c(F)c2)C(=O)N1C | -9 | 36 | 39 | 31 | 23 | . | .
CCc1sc(C(=O)Nc2ccc3c(c2)OCCO3)cc1Br | 5 | 1 | 39 | 54* | 79* | 47* | 85*
CO[C@@]1(NC(=O)C2SC(=C(C(N)=O)C(=O)O)S2)C(=O)N2C(C(=O)O)=C(CSc3nnnn3C)CS[C@@H]21 (stereo partly specified) | -9 | . | -11 | -4 | -10 | . | .
COc1ccc(CN2CCSc3sccc3C2=O)cc1 | 29 | -3 | -5 | 8 | 15 | . | .
SMILES | PfHsp90 set2 | SKKanGAS inh | tim10-1 inh | TIM10 inh | tim23-1 inh | tim10 confirm | tim23-1 conf
CC(COc1ccccc1Cc1ccccc1)N1CCCCC1 (stereo unspecified) | . | -1 | 10 | 8 | 9 | . | .
CCSc1ccc(/C(N)=N/OC(=O)c2cccs2)cn1 | 6 | -5 | 35 | 63* | 61* | 63* | 74*
CCN(CC)C(=O)c1cc([N+](=O)[O-])cc2c1-c1ccc([N+](=O)[O-])cc1C2=C(C#N)C#N | -3 | 8 | 37 | 40* | 51* | 22 | 74*
O=C(NCc1ccco1)c1ccccc1F | 3 | -1 | 20 | 8 | -1 | . | .
CC(OC(=O)/C=C/c1cccc(F)c1)C(=O)NC1CCCCC1C (stereo unspecified) | -8 | -2 | -3 | 2 | 6 | . | .
C=CC[C@H](CC(=O)N(CCO)Cc1ccccc1)C(=O)N[C@H](COC(=O)[C@@H](CC=C)Cc1ccc(F)cc1)Cc1ccccc1 | 6 | . | 2 | 10 | 9 | . | .
COc1ccc(C(=O)/C=C/C(=O)N(CC(=O)NC2CCCCC2)Cc2cccs2)c(O)c1 | 94* | -12 | 18 | 49* | 62* | 47* | 36*
Oc1ccccc1N=Nc1nc(-c2ccccc2)c(-c2ccccc2)[nH]1 | 106* | 114* | 26 | 56* | 53* | 57* | 62*
O=C(O)CCCn1c(O)c(C=C2N=c3ccccc3=N2)sc1=S | -32 | 5 | 8 | -14 | 6 | . | .
Cc1cccc(C(=O)OCc2cncs2)c1 | -7 | 12 | -12 | -1 | 2 | . | .
Cc1ccsc1CN(C)C(=O)CN1C(=O)NC2(CCCc3ccccc32)C1=O (stereo unspecified) | -7 | . | 11 | 96* | -7 | -2 | .
O=C(Nc1nccs1)c1cc2c(s1)CCCCC2 | 47 | 77* | 37 | 46* | 58* | 59* | 65*
CCC(C)c1ccc(NC(=O)c2cccs2)cc1 (stereo unspecified) | 22 | 4 | 32 | 52* | 72* | 45* | 73*
Cc1ccc2c(COC(=O)C3CSC4(C)CCC(=O)N34)cc(=O)oc2c1C (stereo unspecified) | 24 | . | 26 | 15 | 31 | . | .
O=S1(=O)Nc2c(ccc3cccnc23)-c2ccccc21 | 151* | 112* | 29 | 48* | 70* | 57* | 47*
O=C(Nc1cccc(Br)c1)c1cc2ccccc2o1 | -1 | -2 | 11 | 47* | 53* | 49* | 62*
Cc1cccc(C)c1N=Nc1c(C)cc(O)cc1C | 112* | 23 | 24 | 47* | 63* | 65* | -1
O=C(Cc1cccs1)NNC(=S)NC(=O)c1ccc(F)c(F)c1 | -37 | 29 | 25 | 14 | -11 | . | .
CC1CCCCN1S(=O)(=O)c1ccc(C(=O)N2CCOCC2)cc1 (stereo unspecified) | -9 | -5 | 8 | -13 | 15 | . | .
C/C(=N\NC(=O)CNc1cccc(C(F)(F)F)c1)c1ccc(Br)cc1 | 10 | -13 | 27 | 12 | 12 | . | .
O=C(COC(=O)CN1C(=O)C2CCCCC2C1=O)NCc1ccc(Cl)cc1Cl (stereo unspecified) | -11 | . | 19 | 6 | 23 | . | .
O=C(CCN1CCOCC1)N/N=C/c1cc(Br)cc(Br)c1O | -48 | 57* | 37 | 58* | 63* | 50* | 62*
Cc1ccc(-c2nc(Nc3ccc(N4CCOCC4)cc3)c3ccccc3n2)cc1 | -2 | 41 | 31 | 22 | 47 | . | .
